Data on 6 sequences can be found in PMC8384837, “Expanding the binding specificity for RNA recognition by a PUF domain”.

What all share (test): yeast three-hybrid, YBZ-1, SC-Leu-His + 0.5 mM 3-AT, 4 days
Details in all cases: tags: N-Gal4 AD-HA kept; label: inside an RPR1-promoter hybrid RNA with tandem MS2 sites; ssRNA

One test concerns the target PUM1 PUF domain R4-PHT (Homo sapiens, UniProt Q14671 828-1176, N971P;Q975T). The method in brief: (§1)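 Matching RNA elements and Pumilio-1 PUF domain libraries, randomized at the three base-contacting residues of every repeat, were co-expressed from a centromeric plasmid in strain YBZ-1 (LexA–MS2 coat fusion, HIS3 reporter). The repeat regions were PCR-amplified and Illumina-sequenced from cells grown four days on SC-Leu (input) or SC-Leu-His + 0.5 mM 3-AT (selection). The interaction score is the log change in variant frequency from input to selection. It is computed in log2, with a pseudocount of 1 for absent variants.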

The target of another test is T1, PUM1 PUF domain R6-CFM (Homo sapiens, UniProt Q14671 828-1176, N1043C;Y1044F;Q1047M).
T1 sequence: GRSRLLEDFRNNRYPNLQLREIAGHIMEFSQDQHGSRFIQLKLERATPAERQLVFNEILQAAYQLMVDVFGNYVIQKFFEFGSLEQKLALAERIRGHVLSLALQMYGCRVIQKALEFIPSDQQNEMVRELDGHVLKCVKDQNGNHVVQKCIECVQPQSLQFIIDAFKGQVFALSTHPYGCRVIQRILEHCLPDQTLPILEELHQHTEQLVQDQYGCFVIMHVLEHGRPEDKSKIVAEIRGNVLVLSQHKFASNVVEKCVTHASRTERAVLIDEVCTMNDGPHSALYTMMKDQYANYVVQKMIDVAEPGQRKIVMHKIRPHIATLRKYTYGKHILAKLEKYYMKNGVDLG
In a few lines: as §1

The target in the next test is PUM1 PUF domain R3-LYM (Homo sapiens, UniProt Q14671 828-1176, C935L;R936Y;Q939M). The method in brief:
as §1

In a further test the target is PUM1 PUF domain R3-VFW (Homo sapiens, UniProt Q14671 828-1176, C935V;R936F;Q939W). In a few lines: as §1
Another test deals with PUM1 PUF domain R5-PLK (Homo sapiens, UniProt Q14671 828-1176, C1007P;R1008L;Q1011K). The method in brief:
as §1

For another test, the target named is PUM1 PUF domain R8-KFS (Homo sapiens, UniProt Q14671 828-1176, N1122K;Y1123F;Q1126S). In a few lines: as §1
For the next test, the target named is PUM1 PUF domain R1-CCK (Homo sapiens, UniProt Q14671 828-1176, S863C;R864C;Q867K). In a few lines:
as §1

A further test deals with PUM1 PUF domain R3-RTK (Homo sapiens, UniProt Q14671 828-1176, C935R;R936T;Q939K). In a few lines: as §1

For the sequence “GGCUAGAACUAGUGGAUCCCCCGGCGCCCGGCGGCUCGAGCCCGGGUAAGUGUAAAUAGUCUGCAUGCCGCCGGGCGCCAUGCCUGCAGGUCGACUCUAGAAAACAUG”, the binding signal in the test with PUM1 PUF domain R4-PHT is 6.07 log2 enrichment (interaction score); with PUM1 PUF domain R6-CFM, 3.02 log2 enrichment (interaction score); with PUM1 PUF domain R3-LYM it was 4.11 log2 enrichment (interaction score); with PUM1 PUF domain R3-VFW, 4.87 log2 enrichment (interaction score).
As for “GGCUAGAACUAGUGGAUCCCCCGGCGCCCGGCGGCUCGAGCCCGGGUAAGUGUACAUAGUCUGCAUGCCGCCGGGCGCCAUGCCUGCAGGUCGACUCUAGAAAACAUG”, the binding signal with PUM1 PUF domain R4-PHT is 2.45 log2 enrichment (interaction score).
In the case of “GGCUAGAACUAGUGGAUCCCCCGGCGCCCGGCGGCUCGAGCCCGGGUAAGUGUUAAUAGUCUGCAUGCCGCCGGGCGCCAUGCCUGCAGGUCGACUCUAGAAAACAUG”, the binding signal in the test with PUM1 PUF domain R5-PLK is 2.84 log2 enrichment (interaction score).
As to “GGCUAGAACUAGUGGAUCCCCCGGCGCCCGGCGGCUCGAGCCCGGGUAAGCGUAAAUAGUCUGCAUGCCGCCGGGCGCCAUGCCUGCAGGUCGACUCUAGAAAACAUG”, in the test with PUM1 PUF domain R8-KFS, the binding signal is 3.24 log2 enrichment (interaction score).
On to “GGCUAGAACUAGUGGAUCCCCCGGCGCCCGGCGGCUCGAGCCCGGGUAAGUGUAAAUUGUCUGCAUGCCGCCGGGCGCCAUGCCUGCAGGUCGACUCUAGAAAACAUG”, for which the binding signal with PUM1 PUF domain R1-CCK is 2.6 log2 enrichment (interaction score).
Regarding “GGCUAGAACUAGUGGAUCCCCCGGCGCCCGGCGGCUCGAGCCCGGGUAAGUGUAAUUAGUCUGCAUGCCGCCGGGCGCCAUGCCUGCAGGUCGACUCUAGAAAACAUG”, the figures for the binding signal with PUM1 PUF domain R3-VFW and with PUM1 PUF domain R3-RTK were 5.01 log2 enrichment (interaction score) and 4.87 log2 enrichment (interaction score), respectively.
